The record followed here is PubChem BioAssay AID686979 (National Center for Advancing Translational Sciences (NCATS), 2013).

Screen size: about 420,000 compounds; about 50,000 (12%) were called active. Another 26% or so got no clear call; they are omitted. The call rests on the fitted dose curve; in most records, active means well fitted inhibition curve with a large enough effect; inconclusive means small, poorly fitted or top-dose-only effect; inactive means flat fitted curve, though single readings scatter. The list comes from a sample in which actives are over-represented; it also holds similar structures and randomly drawn compounds. Where a call stands in place of a potency, no number is given.
Potency means the concentration at half of the fitted maximal effect.

The nature of the assay: qHTS for Inhibitors of human tyrosyl-DNA phosphodiesterase 1 (TDP1): qHTS in cells in presence of CPT. Further: nearly all actives have a fitted effect of over 55% in size. To be noted: chicken DT40 Tdp1-/-;hTDP1 cells + 20 nM CPT, ATP luminescence, 48 h; series mostly up to 46.2 µM. Put shortly: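 Cell growth measured by CellTiter-Glo luminescence after a minimum 48 h, 37 C compound exposure with 20 nM CPT in Tdp1-knockout DT40 cells stably expressing hTDP1, seeded 400/well; qHTS titration format.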
In general terms: In qHTS, concentration-response curves come from the screen itself.
With `O=C(CC1C(=O)N(c2ccccc2)C(=O)N1CCc1cccs1)Nc1ccc(F)cc1` (stereo not drawn), the Potency result is “inactive”.

On to `Cc1ccc(C)c(Nc2nnc(-c3ccc(C)c(S(=O)(=O)N4CCCCC4)c3)c3ccccc23)c1`, for which the Potency is 4.11 µM (active).

As for `O=C(Cn1cnc2cc([N+](=O)[O-])ccc2c1=O)NC(=O)NCc1ccccc1`, the Potency entry was “inactive”.

On to `O=C(O)C1CCN(C(=O)OCc2ccccc2)CC1`, for which the Potency entry was “inactive”.

As for `c1ccc(-c2cc(-c3nnc4sc(-c5ccccn5)nn34)[nH]n2)cc1`, the Potency is 11.6 µM (active).

Take `CCOc1ccc(-c2noc(CCC(=O)NC3CCCC3)n2)cc1OC`: the Potency result was “inactive”.

As to `CN(CC(O)COc1ccc(S(=O)(=O)N2CCOCC2)cc1Cl)C1CCCCC1` (stereo not drawn), the Potency result is “inactive”.

For the compound `CCOC(=O)C1CCN(C(=O)COC(=O)C2CCN(S(=O)(=O)c3ccc4c(c3)OCCO4)CC2)CC1`, the Potency entry is “inactive”.

On to `COc1ccccc1CNC(=O)Cn1c(=O)oc2cc(Cl)ccc21`, for which the Potency entry is “inactive”.

For the compound `Cc1ccccc1S(=O)(=O)NC(=O)C1(C)CCN1C(=O)C1(c2ccccc2)CCCC1` (stereo not drawn), the Potency was 14.6 µM (active).

As for `COc1ccccc1C(=O)Nc1ccc(C)c(S(=O)(=O)N2CCCCC2)c1`, the Potency is 20.6 µM (active).

On to `COc1ccc(CN2C(=O)C(CC(=O)NCCN3CCOCC3)CC(C(=O)N(C(C)C)C(C)C)=C2C)cc1` (stereo not drawn), for which the Potency entry was “inactive”.

For `Cc1ccc(-c2nnn(CC(=O)N(Cc3ccco3)C(C(=O)NC(C)(C)C)c3ccncc3)n2)o1` (stereo not drawn), the Potency result is “inactive”.

Regarding `C/C=C/C1=C(C(=O)O)N2C(=O)[C@@H](NC(=O)[C@H](N)c3ccc(O)cc3)[C@H]2SC1`, the Potency result is “inactive”.

Take `COc1ccc(Cl)cc1-n1c(=S)sc2c(=O)n(-c3ccc(F)cc3)c(SCC(=O)O)nc21`: the Potency entry was “inactive”.

For the compound `Cc1[nH]c2ccccc2c1C(=O)C(=O)N(C)c1ccccc1`, the Potency result was “inactive”.

For the compound `CCCc1nc2c(c(=O)c3ccccc3n2C)c(=O)n1C1CCCCCC1`, the Potency was 18.4 µM (active).

In the case of `C[C@@H]1CN([C@H](C)CO)C(=O)c2cc(NC(=O)NC3CCCCC3)ccc2O[C@H]1CN(C)S(C)(=O)=O`, the Potency entry was “inactive”.

Take `CCNC(=O)Cn1nc(C)n2c(cc3c(OC)cccc32)c1=O`: the Potency result is “inactive”.

Take `COC(=O)CNS(=O)(=O)c1ccc(Cc2ccc(S(=O)(=O)NCC(=O)OC)cc2)cc1`: the Potency result is “inactive”.

As to `COc1ccc(C(=O)NC2CCN(C(=S)Nc3ccccc3)CC2)cc1`, the Potency entry was “inactive”.

On to `O=C(Oc1ccccc1)c1ccc2nccnc2c1`, for which the Potency result is “inactive”.

As to `S=c1[nH]nc(-c2ccco2)n1/N=C/c1ccccc1`, the Potency entry is “inactive”.

Consider `O=C(O)Cc1sc(-c2ccccc2)nc1-c1cccs1`, for which the Potency result was “inactive”.

Take `CS(=O)(=O)c1ccc2nc(NC(=O)CN3CCCCCC3)sc2c1`: the Potency result is “inactive”.

In the case of `O=S(=O)(c1ccc(NC(=S)NN=C(C2CC2)C2CC2)cc1)N1CCOCC1`, the Potency entry was “inactive”.

As for `CCc1ccc(C(=O)NC(=S)Nc2ccccc2N2CCOCC2)cc1`, the Potency result was “inactive”.

As for `O=C(NCc1cccnc1)c1nc(-c2cccs2)no1`, the Potency entry is “inactive”.
